# Target: UTS2D
# Experiment: pooled miR-30 sensor sort-seq; sequence = guide strand
# Conditions: shRNA
# Note: reference of the scale not given here.
row,Sequence,sensor-assay potency score (higher = more potent)
1,AAAGTTAGGAGTCCAAAGCAAA,-1.56
2,TTTTAGCTTTTCCAGCTGGTTA,-0.983
3,ATTTTTATTCAGTAGAGCCAGC,-1.2
4,TTGTAAAAAAATCAACACGGAT,-1.39
5,TTAGGAGTCCAAAGCAAACAGT,-1.23

# Target: UXS1
# Experiment: as above
# Conditions: shRNA
row,Sequence,sensor-assay potency score (higher = more potent)
1,TATACATGTAGTTTGGAGGGGA,0.245
2,TAATTAACTGAGCAAATTCTAG,-1.25
3,TAACTGAGCAAATTCTAGGATT,-0.862
4,TTTGTTTAAACCTTCCTCCAGC,-0.24
5,TTGTCTGAGACCCGGATCCGTA,-1.19
6,TTCAACCATCTCTTCAATCTTG,-0.0638
7,TTTTAGTTCACCATTTTCCTGG,0.218
8,TATCTGGTCAACCTCGATGTAG,-1.33
9,TTAACTGAGCAAATTCTAGGAT,0.0899
10,TTAGTGGTTCAACCATCTCTTC,-1.31
11,TAGGATTGTGTGTTCTTCTGGG,0.906
12,TAGATCGCTGACGTACTGGAAC,-0.778

# Target: VAMP1
# Experiment: as above
# Conditions: shRNA
row,Sequence,sensor-assay potency score (higher = more potent)
1,TTACTGGTCATGTTAGGAGGAG,-0.535
2,TTTTGTTGCACATTTGCTCATG,-0.374
3,TAGTCGTCTGTTACTGGTCATG,-1.49
4,TTTAGCTTGGCAGCACTGCTCT,-0.465
5,TTGACTGCAAAGTCCCAGGGTT,0.215
6,TATGATGTCCACCACCTCCTCC,-0.679
7,ATAACTACCACGATGATGGCAC,0.289
8,ATGATCATCATCTTGCAGTTTT,-0.861
9,AGCATGATCATCATCTTGCAGT,-1.92
10,TTTGGTGGAAGTACAACTGTTG,0.106
11,TAGCTTGGCAGCACTGCTCTCA,-0.655
12,TGCTGTAGTCGTCTGTTACTGG,-0.0703

# Target: VAMP8
# Experiment: as above
# Conditions: shRNA
row,Sequence,sensor-assay potency score (higher = more potent)
1,ATCATCTTCACGTTCTTCCACC,-0.825
2,AGATCCTCTGTCTTGTTGCGGA,-1.4
3,TAATATTCTTAACTCCCTCCAC,0.103
4,ATGTCGTCTTGAAGTGCTCAGA,-1.56
5,TTCTGGGTCATAATATTCTTAA,-1.25
6,TCTTCCACCAGAATTTTCGAGC,-0.564
7,ATCTTCACGTTCTTCCACCAGA,-1.17
8,TTTCGAGCCACCTTCTGCGATG,-0.89
9,AAGGACAATCATCTTCACGTTC,-0.269
10,ATGATAAAAACAATCACGCAGA,-0.843
11,TTTGCAGGTTCCGCACACGATC,-1.07

# From the OligoGym collection
